# JMJD2A Tudor inh: inhibitors of human JMJD2A Tudor domain; O75164; AlphaScreen JMJD2A-Tudor / H3K4me3 peptide binding; Potency, µM (highest dose often 114 µM), for inactives: top-dose activity change, negative = inhibition, usual class: inhibitors; actives 4.4% (n = 390,000); AID 504339; note: % is set by controls: 0 for no effect and ±100 for the full control effect; nearly all actives have a fitted effect of over 50% in size
# HP1b binding inh: inhibitors of HP1-beta chromodomain binding to methylated histone tails | P83916 | Potency, µM (series often up to 114 µM), for the others: at the highest dose activity change, negative = inhibition, usual class: inhibitors | actives 0.56% (n = 390,000) | AlphaScreen HP1-beta / biotin-H3K9me3 peptide binding; note: nearly all actives have a fitted effect of over 70% in size
#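 HP1-beta protein (50 nM final) preincubated 30 min at room temperature with biotinylated H3(1-18)K9me3 peptide (50 nM) in PBS pH 7.4, 0.01% Tween-20, then compound added for 30 min. AlphaScreen streptavidin donor/nickel chelate acceptor beads (10 ug/mL final), 30 min dark, luminescence read.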
# L3MBTL1 inh: inhibitors of human L3MBTL1; AlphaScreen L3MBTL1–H3K9me1 peptide binding; Q9Y468; Potency, µM (highest dose often 57.1 µM), inactives show top-dose activity, negative = inhibition, actives largely listed as inhibitors; actives 0.66% (n = 230,000); AID 485360; note: % is set by controls: 0 for no effect and ±100 for the full control effect; nearly all actives have a fitted effect of over 60% in size
#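 Displacement of a biotinylated histone H3(1-15) peptide monomethylated at Lys9 (75 nM) from L3MBTL1 (50 nM) was measured by AlphaScreen after a 30 min room-temperature compound incubation; cefsulodin titration served as intraplate control.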
# G9a inh: blocks human histone lysine methyltransferase G9a; G9a H3K9 monomethylation, AlphaScreen, 2 h; Potency, µM (doses to about 102 µM), without a hit: at the top dose activity, negative = inhibition, usual class: inhibitors; actives 8.8% (n = 350,000); AID 504332; note: % is set by controls: 0 for no effect and ±100 for the full control effect; nearly all actives have a fitted effect of over 75% in size
#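 Chemiluminescent proximity detection of H3K9 monomethylation, read after 10 min bead incubation in the dark. Reaction: 20 nM G9a, 500 nM biotin-H3K9 peptide, 20 uM SAM cofactor, 2 h, room temperature, following 15 min enzyme-compound preincubation.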
# Sfp PPTase inh: inhibitors of Bacillus subtilis Sfp phosphopantetheinyl transferase | Q9F4F7 | Biochemical Sfp PPTase activity, qHTS | Potency, µM, for inactives: largest response in the series, negative = inhibition, actives largely listed as inhibitors | actives 3.5% (n = 310,000);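 note: the enzyme is Sfp with the accession as filed and its product quenches rhodamine fluorescence; 0% = enzyme reaction without inhibitor and -100% = no enzyme wells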
#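 Compounds were incubated with enzyme (final 15 nM) for 15 min at room temperature before substrate addition started the reaction. Fluorescence at 525 nm excitation, 598 nm emission was recorded immediately and after 30 minutes.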
# BAZ2B block: inhibitors of human BAZ2B bromodomain; Q9UIF8; AlphaScreen BAZ2B-H3K14Ac peptide displacement; Potency, µM (series often up to 114 µM), for the others: at the highest dose activity change, negative = inhibition, actives largely listed as inhibitors; actives 4.4% (n = 360,000); note: % is set by controls: 0 for no effect and ±100 for the full control effect; nearly all actives have a fitted effect of over 60% in size
#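 Compounds, titrated to a top concentration of 110 uM, were incubated 30 min at room temperature with preformed BAZ2B/acetyl-K14 H3 peptide complex (50 nM each). Proximity signal was measured by AlphaScreen after 20 min with beads.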
# * hit, by the source's call; ? = inconclusive; nt = no result given; ! = a repeat was not active; [ ] = remark or other dose. An excerpt weighted towards active compounds, which were near 12% of everything screened. Calls come from the whole dose curve; as a rule, active = well fitted curve in the direction sought with a large enough effect; inconclusive = small, poorly fitted or top-dose-only effect, or another doubt; inactive = no such curve, though single readings can be large; an effect the other way counts as inactive or inconclusive. Potency is the fitted concentration of half-maximal effect.
SMILES,JMJD2A Tudor inh,HP1b binding inh,L3MBTL1 inh,G9a inh,Sfp PPTase inh,BAZ2B block
O=S(=O)(c1ccc(F)cc1)N1CCN(CC(O)COc2ccccc2F)CC1 (stereo unspecified),7.9µM*,25µM*,nt,8.9µM*,56µM*,20µM*
C[C@H]1O[C@@H](O[C@H]2CC[C@@]3(C)C(CC[C@]4(C)C3C=C[C@]35OC[C@@]6(CCC(C)(C)C[C@H]63)[C@@H](O)C[C@]54C)[C@]2(C)CO)[C@H](O)[C@@H](O[C@@H]2O[C@H](CO)[C@@H](O)[C@H](O)[C@H]2O)[C@H]1O (stereo partly specified),-14%,-2%,-2%,nt,nt,nt
Nc1cc([N+](=O)[O-])cc2oc(-c3ccccc3)cc12,13µM*,?,nt,25%[0.501 µM],1%,10µM*
CC(C)c1cc(CNC(=O)CC2C(=O)NCCN2CC2CCCCC2)on1 (stereo unspecified),-15%,40%,-5%,50µM*,7%,-2%
Cc1[nH]c(=O)[nH]c(=O)c1S(=O)(=O)N1CCCC(C(=O)N2CCN(c3cccc(C(F)(F)F)c3)CC2)C1 (stereo unspecified),-9%,-16%,nt,4%,9%,-9%
O=C(Nc1ccc2c(c1)C(=O)c1ccccc1-2)c1ccccc1,-10%,16%,nt,nt,nt,nt
Cc1cc(=O)oc2cc(NC(=O)COc3ccccc3[N+](=O)[O-])ccc12,-32%,18%,0%,-5%[12.7 µM],nt,?
COc1ccc2sc(C)[n+](C)c2c1,-2%,73%,nt,?,45µM*,3%
Clc1ccc(/C=N/N2CCN(Cc3ccccc3)CC2)cc1,56µM*,?,-21%,50µM*,-4%,45µM*
O=C(CN1CCCCC1)Nc1ccc(F)c(Cl)c1,5%,21%,-2%,14%,11%,2%
O=C(CNCc1ccccc1Cl)Nc1cc(S(=O)(=O)N2CCOCC2)ccc1Cl,7.9µM*,?,0%,nt,nt,nt
NC1(C(=O)O)CCCC1,nt,nt,nt,-33%[2.33 µM],-11%,nt
O=S(=O)(c1ccc(Cl)cc1)c1cc(O)ccc1O,-24%,?,-2%,45µM*,-17%,-25%
NC(=O)/C(N=Nc1ccccc1)=N/Nc1ccccc1,?,14%,-4%,-1%[2.33 µM],nt,-28%
Cc1ccccc1CCNC(=O)c1cc2ccccn2n1,-7%,33%,nt,-10%[59 µM],nt,2%
COc1ccc(C2C(=O)N(C3CCCCC3)CC(=O)N2Cc2ccco2)cc1 (stereo unspecified),-30%,9%,-3%,25µM*,22µM*,-5%
N#CCCn1c(=O)c(-c2cccs2)nc2cnc(OCc3ccccc3)nc21,nt,nt,nt,20%[12.7 µM],-5%,nt
O=C(NCCN1CCOCC1)C1CCN(S(=O)(=O)N2CCCCC2)CC1,-5%,29%,-1%,-20%,17%,-3%
O=C1c2ccc(-c3ccc(F)cc3OCc3ccccc3)cc2S(=O)(=O)c2cccc(C(=O)N3CCN(c4ncc(Br)cn4)CC3)c21,?,6%,-1%,nt,nt,nt
COc1ccc(C(=O)/C=C2/C(=O)Nc3ccccc32)cc1,-16%,40%,nt,-12%,-1%,-5%
Cc1cc2ccccc2n1CCNC(=O)C1CC1,?,-8%,-1%,71µM*,7%,-2%
CCOc1ccc(S(=O)(=O)Nc2nc3ccccc3nc2Nc2ccc(N3CCOCC3)cc2)cc1,50µM*,?,-21%,10µM*,-5%,28µM*
CCOC(=O)c1ccc(NS(=O)C23CC4CC(CC(C4)C2)C3)cc1 (stereo unspecified),-28%,52%,7%,5µM*,7%,-4%
CN1CCN(CCOc2ccc(Cl)c(Cl)c2)CC1,0.79µM*,16µM*,0%,10µM*,-29%,50µM*
COc1ccc(-c2[nH]c(-c3ccccc3)nc2SCC(=O)Nc2nccs2)cc1,?,-4%,?,11µM*,-1%,?
SMILES,JMJD2A Tudor inh,HP1b binding inh,L3MBTL1 inh,G9a inh,Sfp PPTase inh,BAZ2B block
C/C(CC(C)C)=N\NS(=O)(=O)c1ccc(C)c([N+](=O)[O-])c1,?,-12%,7%,32µM*,12%,12%
Cc1ccc(-c2cc(-c3ccc(F)cc3)nc(N)c2C#N)o1,-4%,45%,nt,2.5µM*,8.9µM*,-3%
O=C(CSc1nc(-c2ccccc2)nc2cc(=O)[nH]n12)Nc1ccccc1,56µM*,20%,nt,34%[59 µM],nt,-1%
O=C(CNCc1cccc(Cl)c1)N1CCc2ccccc2C1,20µM*,-37%,nt,14µM*,-25%,56µM*
FC(F)(F)c1ccccc1NC(=S)N1CCc2ccccc2C1,-11%,45%,0%,-9%,19%,-16%
COc1cccc(OC)c1OCCNCC1COc2ccccc2O1 (stereo unspecified),-12%,16%,nt,17%[12.7 µM],10%,nt
CCC(=O)NC(=S)Nc1ccc(S(=O)(=O)N2CCN(C)CC2)cc1,-31%,14%,6%,12%[59 µM],2%,6%
CN(CC(=O)Nc1ccccc1Cl)C(=O)c1cc(-c2cccs2)nn1-c1ccccc1,-3%,12%,-4%,16%[0.501 µM],nt,2%
Cc1c(NS(=O)(=O)c2cccs2)cccc1-c1nc2cccnc2s1,-16%,11%[57 µM],4%,2%,4%,-16%
CCCCCC(=O)Nc1cccc(C2=NOC3(C2)C[C@H](C(N)=O)N(C(=O)CC#N)C3)c1 (stereo partly specified),nt,nt,nt,?,7%,56µM*
COc1ccc(NC(=O)c2ccc(=O)oc2)cc1,-22%,36%,1%,50µM*,10%,-4%
O=C1NCCCc2c1oc1cc(Br)c(O)c(Br)c21,-19%,-4%,1%,50µM*,-13%,-2%
Cc1ccc(C)c(N2C(=N)S/C(=C\c3ccc(-c4ccccc4C(=O)O)o3)C2=O)c1,32µM*,-38%,?,2.2µM*,-21%,20µM*
O=C1c2ccccc2NC(c2ccc(-c3cccc([N+](=O)[O-])c3)o2)N1O (stereo unspecified),-35%,4%,-4%,?,3%,?
COc1cc([N+](=O)[O-])ccc1-c1ccc(/C=N/NC(=O)c2ccccc2O)o1,nt,nt,2%,?,4%,?
CCCCn1c(N)c(N(CCC(C)C)C(=O)C2CC(=O)N(c3cccc(SC)c3)C2)c(=O)[nH]c1=O (stereo unspecified),-13%,30%,-11%,14µM*,nt,-4%
COC(=O)C1=C(C(=O)OC)C(c2cc(Br)ccc2O)c2sc(=O)[nH]c2S1 (stereo unspecified),-27%,-4%[57 µM],-12%,3.2µM*,20µM*,?
O=C(CN1CCN(C(=O)C2CCCO2)CC1)Nc1cc(Cl)ccc1Cl (stereo unspecified),2%,27%,nt,-1%,12%,22%
CCCN[C@H]1CCc2nc(N)sc2C1,-16%,29%,nt,-28%[12.7 µM],0%,nt
CC(=O)c1cccc(NC(=O)CSc2nnc3ccc(-c4ccc(C)cc4)nn23)c1,-10%,40%,nt,-5%[59 µM],nt,-11%
COc1cccc(/C=C2/C(=O)NN(c3ccc(F)cc3)C2=O)c1,-19%,-27%,nt,45µM*,?,-17%
NS(=O)(=O)c1ccc(N2C(=O)C3CC=CCC3C2=O)cc1 (stereo unspecified),-16%,25%,-6%,?,20%,-14%

# Screens deposited in PubChem BioAssay by National Center for Advancing Translational Sciences (NCATS).
